Screening data deposited in PubChem by several laboratories.
Mcl1 Noxa PPI: Mcl-1/Noxa interaction inhibition; Q07820; TR-FRET Mcl-1/Noxa peptide binding, 2 h; inhibition, % at 21.7 µM; 220,000 tested, 1.5% active; AID 1022;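 active = compounds that cut the protein-peptide binding signal by more than 50% relative to plate controls in a single-dose test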;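 note: His-tagged Mcl-1 with rhodamine Noxa BH3 peptide and terbium anti-His antibody; 0% = Mcl-1 plus Noxa peptide wells and 100% = peptide-only wells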
Mcl1 Bid PPI: disrupts binding of human Mcl-1 to Bid peptide; Q07820; TR-FRET Mcl-1/Bid-Dy647 peptide binding, 1536-well; inhibition, % at 21.7 µM; 220,000 tested, 0.97% active; AID 1021;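 active = compounds that cut the binding signal by more than half at the single screening dose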;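 note: His-tagged Mcl-1 with europium anti-His antibody binding Bid BH3 peptide; 0% = Mcl-1 plus peptide wells and 100% = peptide-only wells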
BCLXL inh: Bcl-xL (human) inhibition. Q07817. GST-Bcl-xL / FITC-Bim BH3 peptide fluorescence polarization. inhibition, % at 10.9 µM. 320,000 tested, 0.7% active. AID 2129;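 active = inhibition above the mean of all tested compounds plus 3 SD, cutoff set per campaign, cut at about 30% in these data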;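 note: 0% = DMSO wells and 100% = unlabeled Bim-BH3 peptide competitor; inhibitors lower millipolarization by displacing the labeled peptide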
Target sequence (Q07817 whole entry, looked up): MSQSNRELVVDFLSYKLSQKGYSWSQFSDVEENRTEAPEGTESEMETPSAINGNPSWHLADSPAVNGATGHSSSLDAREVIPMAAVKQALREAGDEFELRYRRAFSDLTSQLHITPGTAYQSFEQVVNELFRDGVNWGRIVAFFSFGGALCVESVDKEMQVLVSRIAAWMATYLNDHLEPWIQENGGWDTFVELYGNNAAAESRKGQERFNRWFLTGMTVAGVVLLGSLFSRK
Bim-Mcl-1: inhibitors of Bim-Mcl-1 interaction, human; Q07820; Bead-based flow cytometry, Bim peptide-Mcl-1 binding; 190,000 tested, 0.1% active; inhibition, % at 10 µM; in the data active = inhibition above about 40%;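 note: 0% = no compound tracer wells and 100% = peptide blocker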
MCL1 BIM primary: MCL1-BIM-BH3 interaction inhibition (human) | GST-MCL1 / FITC-Bim-BH3 fluorescence polarization | inhibition, % at 10.9 µM | 320,000 tested, 0.68% active | AID 2057;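 active = inhibition above the mean inhibition of all tested compounds plus 3 SD, set per campaign, cut at about 40% in these data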;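 note: 0% = DMSO wells and 100% = unlabeled Bim-BH3 peptide control; higher means more loss of mP so more displacement of Bim peptide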
GLD-1 RNA inh: GLD-1-TGE RNA interaction inhibition (C. elegans); Q17339; purified GLD-1 + fluorescein TGE RNA, fluorescence polarization; inhibition, % at 5.96 µM; 320,000 tested, 0.44% active; AID 2280;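 active = percent inhibition above a per-plate cutoff, the plate mean of test compounds plus 3 SD, cut at about 30% in these data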;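 note: 0% = DMSO wells with GLD-1 and probe and 100% = wells lacking GLD-1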
Target sequence (Q17339 whole entry, looked up): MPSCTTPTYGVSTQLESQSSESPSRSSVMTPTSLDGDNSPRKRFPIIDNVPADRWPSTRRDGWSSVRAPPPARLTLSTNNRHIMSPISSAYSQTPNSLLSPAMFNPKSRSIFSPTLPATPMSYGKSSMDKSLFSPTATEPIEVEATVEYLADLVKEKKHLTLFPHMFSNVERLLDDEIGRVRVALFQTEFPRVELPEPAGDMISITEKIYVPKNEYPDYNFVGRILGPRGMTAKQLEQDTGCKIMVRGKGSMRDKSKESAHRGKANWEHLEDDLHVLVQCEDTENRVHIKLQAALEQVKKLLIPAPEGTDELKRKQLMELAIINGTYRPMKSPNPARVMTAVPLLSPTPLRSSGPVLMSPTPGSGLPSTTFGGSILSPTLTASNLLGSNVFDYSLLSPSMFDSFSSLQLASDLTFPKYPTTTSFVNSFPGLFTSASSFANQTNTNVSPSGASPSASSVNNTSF
Active calls of the source: *; . = no result given; + = active, no number. Sampled rows, rich in hits. Any-hit rate of the full collection: about 2.3%.

SMILES | Mcl1 Noxa PPI | Mcl1 Bid PPI | BCLXL inh | Bim-Mcl-1 | MCL1 BIM primary | GLD-1 RNA inh
COc1ccc(OCc2cc(C(=O)N(Cc3nccn3C)C(C)C)no2)c2ccccc12 | . | . | 4 | . | -2 | 6
Oc1ccc(/C=N/Nc2cccc3cccnc23)c(O)c1 | 62* | -39 | 8 | 0 | 12 | -1
NC(=O)/C(=C/c1ccco1)NC(=O)c1ccc(Br)o1 | . | . | 39* | . | 40* | 24
COCCN(CC(=O)NC1CCCCC1)C(=O)/C=C/C(=O)c1ccc(OC)cc1O | 66* | 33 | . | -8 | . | .
Cc1ccc(S(=O)(=O)Nc2csc(C)c2C(=O)O)cc1 | 54* | 19 | 5 | . | 26 | 5
O=C(CSc1nnc(CNC(=O)c2ccccc2)o1)Nc1nccs1 | . | . | 6 | . | 9 | 4
Brc1ccccc1OCCCCn1cnc2ccccc21 | 8 | -4 | 3 | -3 | 2 | 7
O=C(NC1CC1)C1=C[C@@H](c2c[nH]c3ccccc23)C[C@@H](OCc2ccc(CO)cc2)O1 | 6 | -25 | 39* | . | -2 | -15
Cn1c(C(C#N)C2=C(Cl)C(=O)N(c3ccccc3)C2=O)nc2ccccc21 (stereo not drawn) | . | -10 | 50* | -4 | 42* | 45*
Cc1ccc2nc(N3C(=O)C(O)=C(C(=O)c4ccco4)C3c3ccc(O)cc3)sc2c1 (stereo not drawn) | . | . | 2 | . | 2 | -9
O=C(Cn1cncc1-c1ccc([N+](=O)[O-])cc1)Nc1ccccc1F | 33 | 11 | 1 | 3 | 0 | 33*
CCOC(=O)c1c(CSc2ccsc2)n(C)c2cc(Br)c(O)c(CN(C)C)c12 | 60* | -124 | 12 | . | 13 | 15
O=C(CN1CCN(c2ccccn2)CC1)N1c2ccccc2CCc2ccccc21 | 22 | 55* | 2 | -3 | 8 | -2
COc1ccc(CCNC(=O)COc2ccc(C)nc2[N+](=O)[O-])cc1 | -1 | -16 | -11 | 0 | -3 | 10
O=C1NC(=Nc2ccc3ccccc3c2)S/C1=C/c1ccco1 | 64* | -66 | 7 | 2 | 13 | -3
COc1cccc(C(C(=O)NC2CCCC2)N(C(=O)c2csnn2)C2CC2)c1 (stereo not drawn) | . | . | 1 | . | -2 | -5
Cc1cc(/C=C2/C(=O)NN(c3ccccc3)C2=O)c(C)n1-c1cccc(O)c1 | 87* | -20 | 11 | -7 | 8 | 7
COc1cccc(CNC(=O)c2ccc(C)c(NC3=NC4CS(=O)(=O)CC4S3)c2)c1 (stereo not drawn) | . | . | -2 | . | 8 | 0
Clc1ccc2c(c1)C1OCCC1C(c1ccco1)N2 (stereo not drawn) | 15 | -20 | 32* | 2 | 31 | 27
Cc1occc1C(=O)NNC(=S)NCc1ccc(Cl)cc1 | 13 | -28 | 5 | -1 | 10 | 10
Cc1nc(-c2ccccc2)sc1C(=O)CSc1ccc(Cl)cc1 | 64* | 4 | 6 | -3 | 9 | -2
CCOC(=O)NNc1ccc2nonc2c1[N+](=O)[O-] | 97* | -10 | 17 | . | 25 | 2
Cc1ccc(C(=O)OCc2nc3ccsc3c(=O)[nH]2)o1 | . | . | 2 | . | 5 | 5
O=C(Nc1nccs1)c1cc(-c2ccco2)nc2ccccc12 | 81* | -88 | 4 | -8 | 23 | 3
O=C1Nc2cc(Cl)cnc2N2CCCC12 (stereo not drawn) | 60* | -17 | 36* | 1 | 43* | 10
SMILES | Mcl1 Noxa PPI | Mcl1 Bid PPI | BCLXL inh | Bim-Mcl-1 | MCL1 BIM primary | GLD-1 RNA inh
CCOc1ccccc1NC(=O)CN(c1ccc(OC)cc1)S(=O)(=O)c1c(C)[nH]c(=O)[nH]c1=O | . | . | 12 | . | 6 | 3
NS(=O)(=O)c1cccc(NC(=O)CSc2nnc3n2CCCCC3)c1 | . | . | . | . | . | 2
Cc1ccc2[nH]c(O)c(N=Nc3nc4ccccc4s3)c2c1 | 95* | 51* | 10 | . | 22 | -3
CC12CCC(C(=O)Nc3ccccc3-n3cccc3)(CC1=O)C2(C)C (stereo not drawn) | -2 | 76* | 6 | -3 | 7 | -2
Nc1ccc(C(=O)Nc2ccc(Nc3ccncc3)cc2)cc1 | -1 | 0 | 6 | . | 5 | 0
CC(C)c1nnc(NC(=O)CSc2ncn[nH]2)s1 | 53* | -3 | -2 | -9 | 10 | 3
O=C(CSc1nc(-c2ccccc2)nc2c1Cc1ccccc1O2)Nc1ccc(C(=O)O)cc1 | 27 | 88* | . | -1 | . | .
Cc1nnc(SCc2cc(=O)oc3ccc4ccccc4c23)n1Cc1ccccc1 | 17 | 71* | 15 | -2 | 9 | 9
CCCSc1cc(NCCOC(C)=O)c([N+](=O)[O-])c2nonc12 | -1 | -12 | 1 | -3 | 5 | 0
CCOC(=O)N1CCN(Cc2c(F)cccc2F)CC1 | 28 | 52* | 2 | -3 | -2 | -4
Cc1ccc(O)c(N=CC2=C(O)c3ccccc3C2=O)c1 | 63* | -39 | 38* | -1 | 43* | 14
Cc1n[nH]c(=S)c2nn(-c3ccccc3)c(C)c12 | 15 | 70* | . | 0 | . | .
O=C(NCc1ccco1)Nc1ccc(OC(F)(F)F)cc1 | 1 | -8 | 30* | . | 31 | 1
CC(=O)Nc1ccc(C(=O)NCC2(N3CCCCC3)CCCCC2)cc1 | . | . | -14 | . | -22 | 7
COCC(C)N1CC(O)=C(c2nc(-c3ccc(Cl)cc3)cs2)C1=N (stereo not drawn) | 7 | -14 | 5 | 0 | 0 | 2
O=C(CCSc1nnc(-c2ccco2)o1)N1CCOCC1 | 3 | -9 | -2 | -25 | -1 | 6
COC/C=C/C1=CC2=CC(=O)C(C)(OC(=O)c3cnc4ccccc4n3)C(=O)C2=CN1C1CCCCC1 (stereo not drawn) | . | . | 22 | . | 28 | 14
O=C(NCc1ccc(F)cc1)C1CCCN1C(=O)NCc1ccccc1 (stereo not drawn) | 52* | 2 | 1 | 1 | 0 | 4
CC(=O)NC1C(=O)N=C(SCC(=O)NC(C)c2ccccc2)NC1=O (stereo not drawn) | 25 | 56* | 2 | -1 | 3 | 2
Cc1sc2ncnc(OCC(=O)Nc3ccc4c(c3)OCCO4)c2c1C | -5 | 99* | 1 | 1 | -5 | 2
COc1ccccc1/C=N/N1C(=O)c2cccc3cccc(c23)C1=O | 11 | -2 | 43* | -2 | 36 | 3
CCC(=O)N(CC)c1nc(-c2ccc(OC)cc2)cs1 | -3 | 54* | 3 | -4 | -2 | 10
Cc1ccc(-c2nc(N3CCOCC3)sc2C(=O)N2CCOCC2)cc1 | 0 | -16 | 0 | -3 | 1 | -3
Cc1cc(C)c(C#N)c(N2CCN(CCOc3ccc(Cl)cc3)CC2)n1 | 4 | -25 | 11 | 0 | 3 | 5
CCCc1nc2c(C)ccc(C)c2c(N)c1CC | 22 | 58* | 6 | 0 | 6 | 4
CC(=O)Nc1ccc(NC(=O)CCCCCN2C(=O)c3ccccc3C2=O)cc1 | -5 | -19 | 6 | -4 | 15 | 7
